Compound activity: PubChem BioAssay, National Center for Advancing Translational Sciences (NCATS)
HepG2 viability = kills HepG2 cells in TGF-b inhibitor counter-screen; AID 588856; hit rate 0.76% among 410,000; Potency, µM (doses to about 46.1 µM), without a hit: at the highest dose activity change, negative = cytotoxicity, most hits filed as cytotoxic; HepG2 CAGA-GFP viability, ATP luminescence, 18 h
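HepG2 CAGA-GFP cells (1000/well, DMEM with 1% FBS) received compound, then TGF-beta at 500 pg/mL final, and were incubated 18 hours at 37 degrees C. Viability was read by CellTiter-Glo luminescence. Media-only wells were set as complete cell-killing and DMSO as no toxicity.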
ATXN viability = reduces viability in counter-screen for ATXN expression inhibitors | S2 cells (HEK-293 line with an ATXN2-luciferase reporter) viability, CellTiter-Fluor protease fluorescence, 24 h | Potency, µM (highest dose often 56.7 µM), actives largely listed as cytotoxic | hit rate 0.49% among 400,000; further: nearly all actives have a fitted effect of over 40% in size
DT40 TDP1 no CPT = qHTS for Inhibitors of human tyrosyl-DNA phosphodiesterase 1 (TDP1): qHTS in cells in absence of CPT; DT40 Tdp1-/- hTDP1 cells, no CPT, ATP luminescence, 48 h; Potency, µM (highest dose often 46.2 µM), for inactives: top-dose activity change, negative = growth inhibition, hits mostly inhibitors; hit rate 15% among 420,000; further: on the % scale 0 is the no-effect control and ±100 the full control effect; nearly all actives have a fitted effect of over 55% in size
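Readout: luminescence from CellTiter-Glo after 30 min in the dark at RT. Cells: DT40 Tdp1-/- with stable hTDP1, 400/well. Exposure: compounds alone, ≥48 hr, 37 °C.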
DT40 TDP1 CPT = growth inhibition of DT40 Tdp1-/-;hTDP1 cells with camptothecin (screen for TDP1 inhibitors). chicken DT40 Tdp1-/-;hTDP1 cells + 20 nM CPT, ATP luminescence, 48 h. Potency, µM (doses to about 46.2 µM), without a hit: top-dose activity change, negative = growth inhibition, usual class: inhibitors. hit rate 12% among 420,000; further: on the % scale 0 is the no-effect control and ±100 the full control effect; nearly all actives have a fitted effect of over 55% in size
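Chicken DT40 Tdp1-/- cells stably complemented with human TDP1 were seeded at 400 cells/well in medium containing 20 nM camptothecin, exposed to pin-transferred compounds, and grown at 37 °C for at least 48 hr. Viability was read as ATP luminescence.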
TGFb inhibitor = inhibitors of TGF-b signaling | HepG2 CAGA-GFP TGF-b/SMAD3 reporter, GFP fluorescence, 18 h; TGF-beta stimulated, 500 pg/mL final | Potency, µM (series often up to 46.1 µM), for the others: top-dose activity, negative = inhibition, usual class: inhibitors | hit rate 1.2% among 410,000 | AID 588855; further: on the % scale 0 is the no-effect control and ±100 the full control effect; nearly all actives have a fitted effect of over 65% in size
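Per well, imaged GFP fluorescence of HEPG2 CAGA-GFP cells gives the signal; cells get compound, then TGF-beta (500 pg/mL final), 18 h at 37 degrees C; %Activity versus -TGF-beta and +DMSO controls.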
ATXN2 expr inh = inhibitors of ATXN2 expression; hit rate 0.72% among 360,000; HEK-293 ATXN2-luciferase reporter, luminescence, 24 h; Potency, µM (top dose mostly 57 µM), inactives show top-dose activity change, negative = inhibition, most hits filed as inhibitors; further: on the % scale 0 is the no-effect control and ±100 the full control effect; nearly all actives have a fitted effect of over 55% in size
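ATXN2-luciferase reporter cells (luciferase flanked by upstream and downstream ATXN2 gene portions) were treated 24 h at 37 °C with compounds at up to 57 uM. SteadyGlo luminescence gave expression; GF-AFC fluorescence gave viability.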
* hit, by the source's call; i = inactive; ? = inconclusive; · = no result shown; [ ] = dose if it differs, or a comment. Rows were chosen to be rich in hits. Some 17% of all compounds tested hit in one or more screens of this group. The call rests on the fitted dose curve; in most records, active means well fitted curve in the direction sought with a large enough effect; inconclusive means small, poorly fitted or top-dose-only effect, or another doubt; inactive means no such curve, though single readings can be large; an effect the other way counts as inactive or inconclusive. Potency means the concentration at half of the fitted maximal effect.

SMILES	HepG2 viability	ATXN viability	DT40 TDP1 no CPT	DT40 TDP1 CPT	TGFb inhibitor	ATXN2 expr inh
CC(C)(C)n1ncc2c(=O)n(Cc3ccc(-c4ccccc4C#N)cc3)cnc21	3%	·	·	·	-2%	·
Cc1cc2ccccc2cc1C(=O)c1ccccc1	-8%	i	-22%	4%	16%	8%
Cc1ccc(OCCC(=O)OC(C)C(=O)Nc2c(C)n(C)n(-c3ccccc3)c2=O)cc1 (centres undefined)	-13%	i	-6%	-9%	0%	-2%
CCC(C)Sc1cc(C)c(C#N)c2nc3ccccc3n12 (centres undefined)	-2%	i	16µM*	18µM*	-11%	4%
COc1ccc(Cl)cc1N1C(=O)/C(=C\c2sccc2C)N=C1SCC(=O)NC1CC1	1%	i	16µM*	16µM*	4%	-2%
COc1ccc2cccc(N3CCN(CCNC(=O)c4ccc(F)cc4)CC3)c2c1	·	·	21µM*	19µM*	·	·
CCOC(=O)N1CCN(C(C(=O)NC2CCCC2)C(C)C)CC1 (centres undefined)	·	·	-11%	-4%	·	·
Cc1occc1C(=O)Nc1ccc(Br)cc1F	-10%	i	-6%	-4%	-3%	52%
O=C(Nc1ccc2c(c1)OCO2)c1cc2ncc(Br)cn2n1	2%	?	21µM*	?	23%	18%
c1ccc(CN(Cc2cccs2)C(c2cccs2)c2nnnn2C2CCCC2)cc1 (centres undefined)	-3%	i	18µM*	?	-8%	-23%
Cc1ccccc1-c1cncnc1Nc1ccccc1	·	·	1%	3%	·	·
CCN(C(=O)c1cc2c(=O)[nH]c3ccc(C)cc3c2s1)c1ccccc1F	-4%	i	?	13µM*	6%	-1%
COCCn1nc2cc(C(=O)NCC34CC5CC(CC(C5)C3)C4)ccc2c1OC	-3%	i	?	-25%	-18%	3%
N#Cc1nc(N2CCCC2)nc(N2CCCC2)n1	-12%	i	14µM*	13µM*	0%	-32%
COc1cc(C(=O)NC(=S)NNC(=O)[C@H]2C[C@@H]2c2ccccc2)cc(OC)c1OC	0%	i	-15%	-10%	-19%	-19%
Cc1ccc2c(c1)C(c1ccc(F)cc1)N(C(=O)c1ccc(S(=O)(=O)N3CCCCC3)cc1)CC(=O)N2 (centres undefined)	2%	i	?	18µM*	1%	-6%
O=C(COC(=O)c1ccc(Cl)nc1)Nc1cc(S(=O)(=O)N2CCCCC2)ccc1Cl	2%	i	?	18µM*	-9%	-21%
CCOC(=O)C1(C)CCN1C(=O)c1ccco1 (centres undefined)	-12%	i	-2%	-19%	1%	-5%
Cc1ccc(C(=O)NCC(=O)OCC(=O)NCC(F)(F)F)cc1	-16%	i	3%	11%	3%	-16%
Cn1cc(CC(=O)N2CCN(c3ccc(Cl)cc3)CC2)c2ccccc21	-16%	i	13µM*	?	11%	-18%
COc1ccc(CNC(=O)CSCc2ccc(C)cc2)c(OC)c1	-10%	·	?	?	-15%	·
CC1CC2C3CCC4=CC(=O)C=C[C@]4(C)[C@@]3(Cl)C(O)C[C@]2(C)C1(OC(=O)c1ccco1)C(=O)CCl (some centres undefined)	·	·	-22%	-28%	·	·
O=C(c1cccc(Cl)c1)N1CCCC(Cn2cc(C(=O)N3CCCC3)nn2)C1 (centres undefined)	·	i	-13%	5%[9.04 µM]	·	·
Cc1ccc(/C=N/NC(=O)CSc2nc3ccccc3c(=O)n2-c2ccccc2)s1	-21%	i	-25%	12%	-5%	-1%
C=CCn1c(=N)n(CC(=O)c2ccc(OC)cc2)c2ccccc21	-26%	?	?	?	-22%	-3%
SMILES	HepG2 viability	ATXN viability	DT40 TDP1 no CPT	DT40 TDP1 CPT	TGFb inhibitor	ATXN2 expr inh
C/C(=N\NC(=O)CNC(=O)c1cccc(F)c1)c1ccc2ccccc2c1	-31%	i	-15%	-14%	-29%	-26%
Cc1nc2ccc([N+](=O)[O-])cc2s1	-9%	i	16%	18%	-2%	-11%
COCC(=O)Nc1c(C(=O)Nc2ccc3c(c2)OCO3)oc2ccccc12	-23%	i	?	?	3%	48%
Cc1ccc(-n2nc(C(=O)N(C)c3ccccc3Cl)c3c4ccccc4n(C)c3c2=O)cc1	-10%	i	13µM*	18µM*	-11%	-7%
CCCN(CCC)CCNC(=O)c1cc2c(=O)n(C)c3ccccc3c2n1C	-32%	?	18µM*	?	2%	-25%
O=c1c2ccccc2ncn1-c1ccc([N+](=O)[O-])cc1Cl	-2%	i	-11%	-4%	8%	-5%
O=C(C1=NN(c2ccccc2)C2C(=O)N(c3ccccc3Cl)C(=O)C12)c1ccccc1 (centres undefined)	-5%	·	-11%	0%	9%	-11%
CCCC(=O)NC(c1ccco1)c1cc(Cl)c2cccnc2c1O (centres undefined)	-17%	?	4.6µM*	3.7µM*	-3%	25µM*
Cc1cccc(C2C=C(c3ccc(C)c(C)c3)Nc3nnnn32)c1 (centres undefined)	-2%	·	2.6µM*	2.6µM*	-2%	12%
COc1ccc(-c2cc(C(C)=O)c(C)n2CCC(=O)Nc2cccc(C)c2C)cc1	-3%	·	?	?	0%	·
Cc1noc(C)c1S(=O)(=O)N1CCC(C(=O)c2ccccc2)CC1	4%	i	-6%	2%	15%	-16%
O=C(CCCn1ccc2cc(S(=O)(=O)N3CCCC3)ccc21)NCc1ccc(Cl)cc1	-27%	·	2.3µM*	4.6µM*	?	·
O=C(CNC(=O)OCc1ccccc1)NC(Cc1cnc[nH]1)C(=O)O (centres undefined)	-6%	i	16µM*	?	0%	-21%
CN(CC(=O)Nc1ccccc1Br)C(=O)c1cc(Cl)nc2ccccc12	-1%	i	-3%	-23%	-1%	5%
CC(C)Nc1nc(NCCOc2ccccc2)c2sccc2n1	-26%	i	9.2µM*	21µM*	?	?
Cn1c(Sc2ccc(Cl)cc2)c(C=O)c2ccccc21	-54%	i	21µM*	?	?	-1%
CCN1C(=O)[C@@H]2[C@@H](c3ccc(-c4ccc(F)cc4)c(OC)c3)N3CCC[C@@]3(C(=O)OC)[C@@H]2C1=O	-32%	i	?	23µM*	-27%	-18%
Cc1nccn1-c1ccc(C(F)(F)F)cc1[N+](=O)[O-]	4%	i	?	-13%	-1%	8%[11.3 µM]
